The values below come from PubChem BioAssay (NCI).

Structures are written as SMILES. Values joined by “and” are separate entries in the source; they are usually repeats but may differ in a detail not shown here. Equal entries are not always repeated. This is part of a sample that, as a whole, favours compounds with a hit. Of some 83,000 tested, about 20% had one in any assay.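 Values shown are percent growth following 48 h exposure of cells in 96-well plates to a single concentration of compound; below 10 was considered active.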 Active and inactive are the calls of the source. Where a SMILES comes first, the peptide text is derived from it.

This assay has as its system EKVX NSCLC. The assay can be described thus: NCI-60 one-dose screen, 48 h (100 = growth as untreated, 0 = no growth, -100 = all killed). To be noted: 10 µM. The procedure: Growth inhibition of the EKVX human Non-Small Cell Lung tumor cell line is measured as a screen for anti-cancer activity. Cells are grown in 96 well plates and exposed to the test compound for 48 hours. Compounds are tested at a single concentration, which is 10^-5 M for most compounds. The reported endpoint is percent growth (GI% or GIPRCNT), where numbers from 0 - 100% represent growth inhibition, and numbers from -100% - 0 represent cell death. For example, a value of 40 represents 60% growth inhibition. A value of 0 means no net growth occurred over the course of the experiment. A value of -40 indicates 40% of cells at the beginning of the experiment died by the end of the experiment. A value of -100 means all cells are dead at the end of the experiment.
NCI-60 Human Tumor Cell Lines Screen was performed using the standard one-dose NCI protocol, which is described in more detail at https://dtp.cancer.gov/discovery_development/nci-60/default.htm.
Compounds with GIPRCNT values below 10 were considered active. Activity score was based on GIPRCNT using the following formula: […]
Score is 0 for GIPRCNT values of 100 or above, 50 for GIPRCNT values of 0, and 100 for GIPRCNT values of -100.
In the case of `CCCCOc1ccc(Nc2cc(Cl)ccc2C(=O)O)cn1`, the growth is 101% (inactive) and 98.6% (inactive).

As to `CC(C)NCC(O)c1ccc(O)c(O)c1` (stereo not given), the growth is 104% (inactive) and 85% (inactive) and 91.2% (inactive).

As to `OCC1OC(O)C(O)C(O)C1O` (stereo not given), the growth was 114% (inactive).

`C/C(=C\c1ccccc1)c1ccccn1`: the growth was 98.7% (inactive).

With `CC1CCC2(C(=O)O)CCC3(C)C(=CCC4C5(C)CCC(O)C(C)(C)C5CCC43C)C2C1C` (stereo not given), the growth was 74% (inactive) and 70.8% (inactive).

In the case of `NC(Cc1c[nH]c2ccccc12)C(=O)O` (stereo not given), the growth was 93.1% (inactive) and 101% (inactive).

With `Cn1cnc([N+](=O)[O-])c1Sc1ncn[nH]1`, the growth is 101% (inactive).

Regarding `Cc1cc2ccccc2cn1`, the growth is 93% (inactive).

For `O=C1C=C(Nc2ccccc2)c2ccccc2C1=O`, the growth was 99.8% (inactive).

As to `O=CN1CCCCC1`, the growth was 94.9% (inactive).

For `CC[C@H](CC[C@@H](C)[C@H]1CC[C@H]2[C@@H]3CC=C4C[C@@H](O)CC[C@]4(C)[C@H]3CC[C@]12C)C(C)C`, the growth was 102% (inactive) and 107% (inactive).

As to `CCc1cc(C)cc(O)c1`, the growth is 101% (inactive).

On to `O=C(O)/C=C\C(=O)Nc1cccc2ccccc12`, for which the growth is 65.1% (inactive) and 112% (inactive).

Turning to `CC(=O)OCC1OC(OC(C)=O)C(OC(C)=O)C(OC(C)=O)C1OC(C)=O` (stereo not given), the growth was 99.7% (inactive).

Consider `Cc1ccc(=O)[nH]n1`, for which the growth was 114% (inactive) and 115% (inactive).

For `COc1cc(C(O)C2C(=O)OCC2C2(c3ccc4c(c3)OCO4)SCCCS2)cc(OC)c1OC` (stereo not given), the growth is 88.7% (inactive).

`CC(C)C(C)(C)c1ccc(O)cc1`: the growth was 107% (inactive).

Take `CCCCOC(=O)/C=C\C(=O)NC(N)=O`: the growth is 95% (inactive).

With `CCN(CCNS(C)(=O)=O)c1ccc(N)c(C)c1`, the growth is 88.9% (inactive).

Consider `Nc1nc(N)c2[nH]cnc2n1`, for which the growth was 97.5% (inactive).

Turning to `CC1=C/C(O)CC(=O)Cc2nc(co2)C(=O)N2CCC=C2C(=O)OC(C(C)C)C(C)/C=C\C(=O)NC/C=C\1` (stereo not given), the growth is 90.2% (inactive).

Consider `Nc1cc(N)c(N)cc1N`, for which the growth was 57.5% (inactive).

With `Cc1ccc(S(=O)(=O)c2ccccc2)cc1`, the growth is 76.7% (inactive).

In the case of `CN(C)c1ccc(/C=C\C(=O)c2ccccc2)cc1`, the growth was 105% (inactive).

For `c1ccc(-c2nc3ccccc3s2)cc1`, the growth was 85.5% (inactive).

For the molecule `Nc1ccc2c(O)cc(S(=O)(=O)O)cc2c1`, the growth is 102% (inactive) and 110% (inactive).

As for `Cc1cc(-c2cc(C)c(O)c(C)c2)cc(C)c1O`, the growth was 68.2% (inactive).

For the molecule `NN1CCOC(c2ccccc2)C1` (stereo not given), the growth was 115% (inactive).

`COc1ccc(C(=O)CC(c2ccccc2)C(C#N)c2ccccc2)cc1` (stereo not given): the growth is 84.9% (inactive).

For `C#CCOC(=O)Nc1ccccc1`, the growth is 99.1% (inactive).

For the molecule `COc1ccc(Nc2ccc3ccccc3c2)cc1`, the growth is 92.8% (inactive).

With `NC(Cc1ccccc1)C(=O)NC(Cc1ccccc1)C(=O)O` (stereo not drawn) (H-Phe-Phe-OH; configuration not given here), the growth is 98% (inactive).

Take `N#CC(C#N)N=Nc1ccc(Cl)cc1`: the growth was 77% (inactive).

Take `CN1CNC(=O)NC1`: the growth is 97.3% (inactive).

For `O=C(/C=C/c1ccccc1)c1ccccc1`, the growth is 93.4% (inactive).

`CC1CCC(C(C)C)C(NNC(N)=O)C1` (stereo not given): the growth was 101% (inactive).

For `c1ccc2c(c1)OC1OC2Oc2ccccc21`, the growth is 105% (inactive).

For the molecule `CN(C)CC1CCCCCC(CN(C)C)C1=O` (stereo not given), the growth was 111% (inactive).

Consider `O=C1CSC2=NCCN12`, for which the growth is 99% (inactive) and 64.7% (inactive).

Take `Nc1ncnc2c1ncn2C1OC(COP(=O)(O)O)C(O)C1O` (stereo not given): the growth is 113% (inactive).
